Laboratory results as given in PubChem BioAssay (NCATS).
Results filed as inconclusive are left out. A number with no mark means an inactive call. Calls of active or inactive are those of the source. The call rests on the fitted dose curve; in most records, active means well fitted inhibition curve with a large enough effect; inconclusive means small, poorly fitted or top-dose-only effect; inactive means no such curve, though single readings can be large or run the other way.

biological target: Cytochrome P450 3A7 (Homo sapiens) (UniProt P24462); assay: Cytochrome P450 family 3 subfamily A member 7 (CYP3A7) small molecule antagonists: luciferase biochemical qHTS assay (AID 1963596); conditions: P450-Glo CYP3A7 enzyme luminescence, 1 h; series mostly up to 57.4 µM; activity change, negative = inhibition: at the top concentration; further: nearly all actives have a fitted effect of over 40% in size
How it was run: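 Compounds were screened in qHTS format for interference with CYP3A7 turnover of a proluciferin substrate. Reactions ran 1 h at room temperature after NADPH regeneration solution was added, then luciferin product was detected by luminescence.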
On the % scale 0 is the no-effect control and ±100 the full control effect; potency means the concentration at half of the fitted maximal effect.

Chain of Cytochrome P450 3A7 (Homo sapiens) (P24462 whole entry, looked up): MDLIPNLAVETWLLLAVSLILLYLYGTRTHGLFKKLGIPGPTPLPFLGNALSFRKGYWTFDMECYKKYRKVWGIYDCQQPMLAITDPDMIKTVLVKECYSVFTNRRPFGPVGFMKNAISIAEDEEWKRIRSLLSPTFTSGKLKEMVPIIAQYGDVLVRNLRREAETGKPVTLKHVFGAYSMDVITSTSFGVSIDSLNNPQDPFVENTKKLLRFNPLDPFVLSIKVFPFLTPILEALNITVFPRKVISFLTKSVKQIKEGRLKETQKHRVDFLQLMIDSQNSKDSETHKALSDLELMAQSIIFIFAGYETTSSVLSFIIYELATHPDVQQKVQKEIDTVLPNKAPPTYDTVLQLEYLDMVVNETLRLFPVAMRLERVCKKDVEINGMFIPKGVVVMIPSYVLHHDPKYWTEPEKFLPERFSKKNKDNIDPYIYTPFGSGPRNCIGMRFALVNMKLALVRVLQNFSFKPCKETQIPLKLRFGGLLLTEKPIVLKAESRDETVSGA

SMILES | activity change, negative = inhibition | Potency
COc1cc(C(=O)NC(c2ccccc2Cl)c2cc(Cl)c3cccnc3c2O)cc(OC)c1OC (stereo not given) | -11.8% | 
OC[C@@H](O)C(O)[C@@H](O)CO (stereo not given in full) | -1.26% | 
C=CCNCCCCCC[N+](C)(C)C | 3.31% | 
CCC(=O)O | 3.13% | 
CC(C)(C)NCCCNC(=O)c1cccc(Br)c1 | -0.932% | 
Cc1cccc(C(=O)O)c1O | 1.62% | 
CCOc1ccc(S(=O)(=O)O)c2cccnc12 | -3.15% | 
CCOC(=O)C(CCc1ccccc1)NC1CCCN2CCCC(C(=O)O)N2C1=O (stereo not given) | -11.2% | 
Cc1c(C)n(CCN(C)C)c2ccc(C(=O)OCCN(C)C)cc12 | -0.197% | 
CCCC(=O)O | -11.8% | 
CCN(CCCO)CCCOc1ccc2c(Nc3cc(CC(=O)Nc4cccc(F)c4)[nH]n3)ncnc2c1 |  | 14.1 µM (active)
CN1CCN(c2cc3c(cc2F)c(=O)c(C(=O)O)cn3-c2ccc(F)cc2)CC1 | 15% | 
CCn1nnnc1NCc1ccc(C(C)C)cc1 | 0% | 
Cc1c(C)c2c(c(C)c1O)CC[C@@](C)(CCC[C@H](C)CCC[C@H](C)CCCC(C)C)O2 | 0% | 
CCC(O)c1ccccc1 (stereo not given) | -7.32% | 
COc1ccc(CNC(=O)c2nc(SCc3ccccc3F)ncc2Cl)cc1 | 0% | 
COC(=O)c1cc(S(C)(=O)=O)ccc1OC | 0.67% | 
CC(C)OC(=O)N1CCC(Oc2ncnc3c2cnn3-c2ccc(S(C)(=O)=O)cc2F)CC1 | -17.1% | 
Fc1ccc(CN2CCC(Nc3ccc(C(F)(F)F)nn3)CC2)cc1F | -15.1% | 
COc1cc(C(=O)NC(=S)Nc2cccc(NC(=O)c3ccccc3)c2)cc(OC)c1OC | -13.4% | 

SMILES | activity change, negative = inhibition | Potency
CN(C)CC1CCOC1(c1ccccc1)c1ccccc1 (stereo not given) | 16.7% [at 23.9 µM] | 
Cn1nnc(-c2ccc(-c3ccc(N4C[C@H](CO)OC4=O)cc3F)cn2)n1 | -4.78% | 
COc1cc(NC(=O)c2ccccn2)ccc1Cl | 7.79% | 
NC(=O)C[C@H](N)C(=O)O | -1.81% | 
Cc1cc(C)cc(NC(=O)Cn2c(=O)n(-c3ccc(C)c(C)c3)c(=O)c3oc4ccccc4c32)c1 | -23.7% | 
CC1(C)CCC(C)(C)c2cc(C#Cc3ccc(C(=O)O)cc3)ccc21 | 0% | 
CC1(C#N)CCN(c2c(C(=O)N3CCC(C(=O)C4CC4)CC3)cnc3ccc(F)cc23)CC1 | 0% | 
CN[C@H](CC(C)C)C(=O)N[C@H]1C(=O)N[C@@H](CC(N)=O)C(=O)N[C@H]2C(=O)N[C@H]3C(=O)N[C@H](C(=O)N[C@H](C(=O)O)c4cc(O)cc(O)c4-c4cc3ccc4O)[C@H](O)c3ccc(c(Cl)c3)Oc3cc2cc(c3O[C@@H]2OC(CO)[C@@H](O)[C@H](O)[C@@H]2O[C@H]2C[C@](C)(N)[C@H](O)[C@H](C)O2)Oc2ccc(cc2Cl)[C@H]1O (stereo not given in full) | -5.92% | 
Cc1ccc(Nc2nc3nonc3nc2Nc2cccc(C(F)(F)F)c2)cc1Cl | -28.6% | 
O=C1CC[C@H](C(=O)O)N1 | -1.48% | 
Nc1ccc(C(=O)Nc2ccccc2N)cc1 |  | 17.4 µM (active)
Nc1nc(N)c2nc(CNc3ccc(C(=O)N[C@@H](CCC(=O)O)C(=O)O)cc3)cnc2n1 | 0% | 
OCCOCCOCCO | -8.33% | 
O=P(O)(O)OC(CO)CO | -2.72% | 
COc1ccc(-c2nc3n(n2)C(c2ccc(OC)c(OC)c2)C(C(=O)Nc2cccnc2)=C(C)N3)cc1 (stereo not given) | -20% | 
Cc1cc(Nc2ccc(NC(=O)c3ccc(Nc4ccnc5ccccc45)cc3)cc2)nc(N)n1 | 10.5% | 
Cc1cc(OCCCS(C)(=O)=O)cc(C)c1-c1cccc(COc2ccc3c(c2)OCC3CC(=O)O)c1 (stereo not given) | 0% | 
CCCCC(=O)O | 0% | 
COc1ccc(-n2nc3c(N4CCCC(C(=O)NCc5ccc(C)cc5)C4)nnc(C)c3c2C)cc1 (stereo not given) | 14.6% | 
CC(C)[C@@H]1CC[C@@H](C)C[C@H]1OC(=O)c1ccccc1O | 5.46% | 
